Consider 94 molecules from PubChem BioAssay AID492956 (The Scripps Research Institute Molecular Screening Center, 2010).

The campaign covered roughly 340,000 compounds. About 3,300 (0.97%) were called active. This excerpt belongs to a sample that is enriched for actives. A number with no mark means an inactive call.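 How the source made its calls: active means inhibition above the mean over all tested compounds plus 3 SD (cut at about 30% in these data); inactive means the rest.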

For the test, the target named is Platelet-activating factor acetylhydrolase 2, cytoplasmic (Homo sapiens) (UniProt Q99487). In words: PAFAH2 enzyme inhibitors, primary screen, biochemical, fluorescence polarization, human (AID 492956).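 Further: inhibitors block probe labeling of enzyme so polarization drops; 0% = enzyme with DMSO and 100% = wells lacking PAFAH2 protein.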 As to conditions: recombinant PAFAH2, FP-rhodamine activity probe, at 3.39 µM, stronger effect = higher value.
Turning to `O=C(NCc1ccco1)/C(=C/c1cccc([N+](=O)[O-])c1)NC(=O)c1ccco1`, the inhibition is -0.82%.

Regarding `CCn1c(N)c(Br)c(=O)[nH]c1=O`, the inhibition is -4.56%.

In the case of `COc1ccc(C2(CNC(=O)Cc3ccc(OC)c(OC)c3)CCCC2)cc1`, the inhibition was 0.3%.

For `CCN(CC)S(=O)(=O)c1ccc(N2CCN(C)CC2)c(NC(=O)Nc2ccccc2F)c1`, the inhibition was -13.1%.

For the molecule `Clc1ccc(CSc2nnc3c(n2)[nH]c2ccccc23)cc1`, the inhibition is -12.8%.

In the case of `COc1cccc(C2=CC(=O)C[C@H](c3ccc(F)cc3)C2)c1OC`, the inhibition is -13.9%.

With `CCC(C)(C)c1ccc(Oc2ccc(NC(=O)COC(=O)C3=COCCO3)cc2)cc1`, the inhibition is 55.4% (active).

With `CCc1ccc(C(=O)COC(=O)c2ccco2)cc1`, the inhibition was 9.26%.

Consider `CC(NC(=O)COC(=O)c1cc(=O)[nH]c2ccccc12)c1ccccc1` (centres undefined), for which the inhibition was 1.93%.

Regarding `Cc1cc(=O)oc2c3c(cc(OCC(=O)N[C@H](C(=O)O)c4ccccc4)c12)OC(C)(C)CC3`, the inhibition is 18.3%.

Regarding `CC(C)C1N=C2c3ccccc3N=C(SCC(=O)c3ccc(O)c(O)c3)N2C1=O` (centres undefined), the inhibition is 43.8% (active).

For `CCCC(=O)N1CCC(CCC(=O)NC2CC2)CC1`, the inhibition was 2.54%.

Turning to `CSCCC(NC(=O)c1ccco1)C(=O)OCC(=O)Nc1ncc(Cl)c(C)c1Cl` (centres undefined), the inhibition was 0.63%.

Take `COc1ccc(OC)c(/C=C/C(=O)c2ccc3c(c2)OCO3)c1`: the inhibition is 10.8%.

Turning to `Cn1c(Cn2nnc3ccccc32)nnc1SCC(=O)c1ccccc1F`, the inhibition was -0.21%.

For the molecule `COc1ccc(OC)c(-c2csc(-c3cccs3)n2)c1`, the inhibition was 5.06%.

For the molecule `O=C(OCCOc1ccccc1F)c1cc(S(=O)(=O)N2CCOCC2)ccc1F`, the inhibition is -1.58%.

Turning to `O=c1ccc2c(-c3ccccc3S(=O)(=O)O)c3ccc(O)c(O)c3oc-2c1O`, the inhibition was 74.3% (active).

Regarding `Cc1cccc(/C(N)=N/OC(=O)c2ccccc2Cl)c1`, the inhibition is -5.1%.

`Cc1cc(=O)oc2c3c(cc(OCC(=O)NCc4ccccn4)c12)OC(C)(C)CC3`: the inhibition is 14.1%.

Regarding `CCOC(=O)NC(=O)/C(C#N)=C\c1ccccc1`, the inhibition was -7.65%.

As to `CC(=O)Nc1ccc(C(=O)OCC(=O)Nc2ccc([N+](=O)[O-])cc2C(F)(F)F)cc1`, the inhibition is 40.5% (active).

As to `COc1ccc(C(=O)OCC(=O)c2ccc(Cl)s2)c(OC)c1OC`, the inhibition is 65.5% (active).

For the molecule `COC(=O)Nc1nc2ccc(Sc3ccccc3)cc2[nH]1`, the inhibition is -5.35%.

For `O=C(CN1C(=O)NC2(CCOc3ccccc32)C1=O)NCc1ccc(F)cc1` (centres undefined), the inhibition is -2.58%.

Turning to `NC(=O)CSC1=Nc2ccccc2C2=NC(CCC(=O)NCc3ccc(F)cc3)C(=O)N12` (centres undefined), the inhibition is 1.37%.

On to `CCOC(=O)C1=C(N)N(c2ccc(C)cc2)C2=C(C(=O)CCC2)C1c1cccs1` (centres undefined), for which the inhibition was 11%.

`C#CC(C)(C)NC(=O)c1cnc(-c2ccccc2)nc1-c1ccccc1`: the inhibition is -1.01%.

With `CSc1ncc(C(=O)NCCCc2ccccc2)c(C)n1`, the inhibition is -6.77%.

Consider `COc1ccc(OC)c(/C=C/C(=O)OCC(=O)Nc2ccc3c(c2)OCCO3)c1`, for which the inhibition was 43.7% (active).

Regarding `COC(=O)c1ccc(S(=O)(=O)N2CCc3ccccc3C2)cc1`, the inhibition was -2.2%.

Consider `Cc1ccc(S(=O)(=O)N(C)C)cc1NC(=O)c1ccccc1Br`, for which the inhibition is 1.28%.

Regarding `CCOC(=O)CCCN1CC(O)=C(c2nc3ccccc3s2)C1=N`, the inhibition is 34.8% (active).

As for `COc1cc(C(c2c(NC(=O)c3ccco3)sc(C)c2C)N2CCOCC2)cc(OC)c1OC` (centres undefined), the inhibition is 2.1%.

On to `COc1cnn(-c2ccc([N+](=O)[O-])cc2)c(=O)c1Cl`, for which the inhibition is 5.97%.

With `CC(NC(=O)COC(=O)c1ccc(Cl)cc1O)c1ccc(F)cc1` (centres undefined), the inhibition is 11%.

For the molecule `CN(C)C(CNC(=O)CCCOc1ccccc1)c1ccco1` (centres undefined), the inhibition is 1.39%.

Take `COc1ccc(S(=O)(=O)N2CCOCC2)cc1NC(=O)COc1ccccc1`: the inhibition is 6.32%.

Regarding `C=CCn1cnc2scc(-c3ccccc3)c2c1=O`, the inhibition is -1.85%.

Consider `O=C(COC(=O)CCCN1C(=O)c2cccc3cccc(c23)C1=O)NC1CCS(=O)(=O)C1` (centres undefined), for which the inhibition is 3.81%.

Regarding `Cc1cnc(C(=O)OCC(=O)NCCCc2ccccc2)cn1`, the inhibition is 4.7%.

For `O=C(CNC(=O)c1ccc(Cl)cc1Cl)NCC(=O)Nc1ccccc1N1CCOCC1`, the inhibition is 7.59%.

With `C=CCc1c(C)nc2cc(-c3ccccc3)[nH]n2c1=O`, the inhibition is 0.26%.

In the case of `CCC(C)C(NC(=O)C1CCC(=O)N1C(=O)OCc1ccccc1)C(=O)NC(C(=O)N1CCCC1C(N)=O)C(C)CC` (centres undefined), the inhibition is 45% (active).

Regarding `Cc1c(Cl)cnc(NC(=O)COC(=O)C2CCCC2)c1Cl`, the inhibition was 37.6% (active).

On to `CS(=O)(=O)c1ccc(C(=O)OCC(=O)NNC(=O)COc2ccc(Cl)cc2)cc1`, for which the inhibition is 1.43%.

In the case of `O=C1C(Cl)=C(Oc2ccccc2)C(=O)c2ccccc21`, the inhibition is 43.1% (active).

Regarding `O=C(COC(=O)c1ccco1)Nc1ccc(Cl)cn1`, the inhibition is 45.5% (active).

As to `COC(=O)C1=C(C(=O)OC)C(c2cc([N+](=O)[O-])ccc2O)c2sc(=O)[nH]c2S1` (centres undefined), the inhibition is 11.7%.

Regarding `O=C(O)CC(c1ccccc1F)N1Cc2ccccc2C1=O` (centres undefined), the inhibition is 3.09%.

`COc1cccc2oc(CCc3ccccc3)cc(=O)c12`: the inhibition was 6.23%.

For `Cc1sc(NC(=O)c2ccc3ncsc3c2)c(C(N)=O)c1C`, the inhibition was 1.28%.

Take `CCOc1ccc(/C=C/C(=O)OCC(=O)c2ccccc2OC)cc1OC`: the inhibition is 6.36%.

Regarding `O=C(COc1ccc(Cl)cc1)Nc1ccccc1CO`, the inhibition is 0.9%.

Regarding `Cc1cccc(/C=N/NC(=O)CNc2cccc3ccccc23)n1`, the inhibition is 47.5% (active).

With `Cc1c2cnn(CC(=O)NCCCN3CC(C)CC(C)C3)c(=O)c2c(C)n1Cc1ccc(Cl)cc1` (centres undefined), the inhibition is 5.22%.

`COc1ccc(CNC(=O)[C@@H]2CC=C[C@@H]3CCN(C4CC4)C(=O)[C@@H]32)cc1`: the inhibition is -6.96%.

On to `Cn1c(NC(=O)c2ccco2)c(-c2ccccc2Cl)c(=O)c2ccccc21`, for which the inhibition was -1.9%.

As for `CC(CO)(CO)NC(=O)c1ccc(=O)[nH]n1`, the inhibition is -12.6%.

Regarding `CCC(CC)c1nnc(NC(=O)c2nn(C)c(=O)c3ccccc23)s1`, the inhibition is 0.88%.

With `C=CCOc1ccc(/C=C/C(=O)OCC(=O)NC2CCCCCC2)cc1`, the inhibition is 77% (active).

`Cc1ccc(-c2nn(-c3ccc(F)cc3)cc2C(=O)NCC(c2cccs2)N2CCOCC2)cc1` (centres undefined): the inhibition was 3.21%.

Take `N#Cc1cccc(NC(=O)COC(=O)c2ccccc2C(=O)c2ccc(Cl)c([N+](=O)[O-])c2)c1`: the inhibition is 58.9% (active).

As to `O=C(CSc1ccccc1)Nc1cccc(S(=O)(=O)N2CCOCC2)c1`, the inhibition is -0.86%.

Take `Cc1ccc2oc(=O)ccc2c1`: the inhibition was 1.28%.

As to `CCCN(CC(=O)Nc1ccccc1C)C(=O)c1ccc2[nH]c3c(c2c1)CC(C)CC3` (centres undefined), the inhibition was 8.67%.

Consider `O=C(O)/C=C/c1ccc(S(=O)(=O)N2CCCCCC2)cc1`, for which the inhibition is 0.61%.

As for `CCOc1ccc(C(=O)Nc2cccc(SC)c2)cc1`, the inhibition was -11.9%.

As to `COc1ccc(NC(=O)c2cccc(Cl)c2)c[n+]1[O-]`, the inhibition is -0.76%.

Turning to `CC(=O)c1nn(-c2ccc(C)cc2)cc1C(=O)c1cccc(Br)c1`, the inhibition is 1.51%.

As to `Nc1nc(Br)c2ccccc2c1-c1ccc(F)cc1`, the inhibition is 0.32%.

On to `CC(C)C(=O)NCC(c1cccs1)S(=O)(=O)c1ccc(F)cc1` (centres undefined), for which the inhibition is -6.08%.

Take `O=C(COC(=O)c1cc[n+]([O-])cc1)Nc1ccc(Cl)c(C(F)(F)F)c1`: the inhibition was -4.1%.

For `COc1ccc(S(=O)(=O)N2CCOCC2)cc1NC(=O)CSc1ncnc2ccccc12`, the inhibition is 0.39%.

For `O=C(Nc1nnc(SCc2ccccc2Cl)s1)c1cccc([N+](=O)[O-])c1`, the inhibition is 32.2% (active).

Take `CCOc1ccc(NC(=O)COc2ccc(C(=O)NC3CCCc4ccccc43)cc2OC)cc1` (centres undefined): the inhibition is -2.16%.

Regarding `CCCc1cc(=O)[nH]c(SCc2ccc(C#N)cc2)n1`, the inhibition was -7.81%.

Consider `O=C(COC(=O)c1ccc(Cl)nc1)NCc1ccc2c(c1)OCO2`, for which the inhibition was 5.61%.

Regarding `CN(C)c1ccc2c(=O)[nH][nH]c(=O)c2c1`, the inhibition was 0.81%.

`Cc1ccn2c(=O)nc(SCC(=O)NCc3ccc(F)cc3)nc2c1`: the inhibition is 10.6%.

For the molecule `Cc1ccc2c(c1)C1CN(C)CCC1N2C(=O)c1ccccc1NS(=O)(=O)c1ccc(F)cc1C` (centres undefined), the inhibition is 41.1% (active).

As for `C=CCC(NCCCO)c1cccc(OC)c1OC` (centres undefined), the inhibition is 5.85%.

Consider `COc1cccc(NC(=O)COc2cc(C)cc3oc(=O)cc(C)c23)c1`, for which the inhibition is -3.3%.

For `CC(NC(=O)CN1CCN(Cc2ccc(Cl)cc2)C1=O)c1ccc2c(c1)OCCO2` (centres undefined), the inhibition was 1.47%.

For the molecule `O=C(c1ccc(F)cc1)N1CCCC(C(=O)N2CCCCC2)C1` (centres undefined), the inhibition is -1.35%.

On to `O=C(COC(=O)c1ccccc1)Nc1cccc(S(=O)(=O)N2CCOCC2)c1`, for which the inhibition is 37.7% (active).

Consider `Cc1ccc(C)c(C(=O)COC(=O)Cn2[nH]c(=O)c3ccccc3c2=O)c1`, for which the inhibition was -1.71%.

Turning to `Cc1ccsc1C(=O)OCC(=O)Nc1cccc(F)c1`, the inhibition was 90.7% (active).

For the molecule `COc1cc(/C=C/C(=O)OCC(=O)NCCCc2ccccc2)ccc1O`, the inhibition is 48.4% (active).

Turning to `Cc1cc(NC(=O)COc2ccc([N+](=O)[O-])cc2)no1`, the inhibition was -0.25%.

With `Cc1c(Cl)cnc(NC(=O)COC(=O)c2ccc(S(=O)(=O)NCc3ccco3)cc2)c1Cl`, the inhibition was 22.8%.

Regarding `C=CCOc1ccc(/C=C/C(=O)OCC(=O)NC(C)c2ccc(F)cc2)cc1` (centres undefined), the inhibition was 33.1% (active).

On to `CCN(CC)CCn1c2ccc(Cl)cc2c2nc(C)sc21`, for which the inhibition is -2.76%.

With `C=CCNC(=O)/C=C/c1ccc(C(C)C)cc1`, the inhibition was 10%.

What is called inhibition is the drop in the measured response relative to a control, in per cent.
